Source: PubChem BioAssay AID1159606 (Sanford-Burnham Center for Chemical Genomics, 2016)
Out of some 360,000 compounds screened, about 7,300 (2%) were called active. No stated cut-off is given here; in the data, active means inhibition above about 50%; inactive means the rest. Only a selection was taken, and actives are over-represented in it overall.

Assay: blockers of TWEAK-induced Fn14 reporter activity – luciferase reporter cells, uHTS, primary screen (AID 1159606)
Conditions: TWEAK-stimulated Fn14 reporter cells, luciferase luminescence, 8 h; at 10 µM; hits give high values

inhibition, inactive:
O=C(CC1CCCCC1)NCc1ccc(F)cc1 7.42%
OC(c1ccccc1)c1nc(-c2cnc3ccccc3c2)cs1 (stereo not drawn) 12.8%
Cc1ccc(OCCCC(=O)N2CCOCC2)c(C)c1 -41.6%
O=C(OC1CCOC1=O)c1cccc(S(=O)(=O)Nc2ccc(F)cc2)c1 (stereo not drawn) 2.12%
CC1(C)C2CCC1(C)C(OC(=O)c1ccc(O)cc1)C2 (stereo not drawn) 16.2%
CC(=O)c1c(C)[nH]c(C(=O)COC(=O)c2cccs2)c1C -16.3%
CN(C)C1CN(Cc2cn(Cc3ccccc3)nn2)S(=O)(=O)C1 (stereo not drawn) 7.88%
COCCCn1c(-c2cccs2)nc2nc3ccccc3nc21 34.3%
COc1ccc(C2/C(=C(/O)c3ccccc3)C(=O)C(=O)N2c2ncccn2)cc1OC (stereo not drawn) 5.36%
FC(F)(F)Oc1ccc(-c2cn3cccnc3n2)cc1 -15.1%
CCOC(=O)[C@]12CCC=C1N(Cc1ccco1)C(=O)[C@H](CC(=O)NCc1cccc(C(F)(F)F)c1)C2 11.1%
Cc1ccc(-c2csc(NC(=O)C3=COCCO3)n2)cc1C 1.4%
CC1(C(=O)NNC(=S)NCC2CCCO2)CC1(Cl)Cl (stereo not drawn) 5.56%
Nc1cccc(OCCCCCOc2cccc(N)c2)c1 -9.63%
CC(=O)c1cccc(-c2cnc3c(NC=O)cc(-c4ccc(N(C)C)cc4)cn23)c1 19.9%
CC(Oc1ccc(F)cc1)C(=O)Nc1ccccc1C(=O)NC1CC1 (stereo not drawn) 8.99%
COc1ccc([C@H]2[C@H](C(C)=O)N3N=Cc4ccccc4C3C23C(=O)OC(C)(C)OC3=O)cc1 (stereo partly drawn) 10.5%
CSc1ccc(/C=C2\NC(=O)NC2=O)cc1 -11.1%
C=CCn1c(SCc2nnc(-c3ccccc3)o2)nnc1C(O)c1ccccc1 (stereo not drawn) -3.86%
CCN1CCN(CCNC(=O)c2ccc3c(c2)NC(=O)/C(=C\c2cccc(Cl)c2)S3)CC1 -66.6%
CC(C)(C)n1ncc2c(=O)n(Cc3c(Cl)cccc3Br)cnc21 3.93%
COc1cccc(C(=O)OCC(=O)c2[nH]c(C)c(C(C)=O)c2C)c1 -4.4%
C=CC1=C(C(=O)O)N2C(=O)[C@@H](NC(=O)/C(=N\OCC(=O)O)c3csc(N)n3)[C@H]2SC1 14.2%
COc1ccc(C(=O)OCC(=O)Nc2cccc(C(C)=O)c2)cc1OC 11.4%
COCCNc1nc2nonc2nc1N1CCCC1c1nccs1 (stereo not drawn) -4.57%
COc1ccc([C@H]2CC(=O)C[C@@H](CCn3cc(CC4CCCC4)nn3)O2)cc1 7.34%
CC(=O)c1cccc(NC(=S)N2CCN(S(C)(=O)=O)CC2)c1 -22.1%
O=C(N/N=C/c1cc(Br)c(O)c([N+](=O)[O-])c1)C(O)(c1ccccc1)c1ccccc1 -0.77%
COC(=O)C(C)N(C#N)c1nc(C)nc(C)n1 (stereo not drawn) -3.55%
C[C@H]1COc2cc(N3CCSCC3)ccc2S(=O)(=O)N1 -13.1%
Cc1noc(C)c1COC(=O)Cn1c(C)nc2ccccc21 -13%
Cc1cccc(C(=O)O)c1[N+](=O)[O-] -0.13%
Cc1ccc(Sc2cc(C(=O)c3ccccc3C(=O)O)ccc2[N+](=O)[O-])cc1 -6.54%
CC1(C)OC(=O)C2=C(C[C@@H](C3CC3)O[C@H]2c2ccc(Cl)cc2)O1 7.97%
CCc1ccc([C@@H]2CC(=O)[C@@H]3CN(S(=O)(=O)c4ccc(C)cc4)[C@H](c4ccc(Cl)cc4)C[C@@H]3N2S(=O)(=O)c2ccc(C)cc2)cc1 -18.3%
CCCCNC(=O)Cn1nc(C)c(S(=O)(=O)N2CCOCC2)c1C 10.8%
Cc1cc(C)cc(NC(=O)N2CCC(NC(=O)c3ccc(F)cc3)CC2)c1 -39.6%
CN1CCN(C(=O)c2ccc(NC(=O)c3ccc(Br)o3)cc2)CC1 2.47%
CC(=O)Nc1cccc(C(=O)OCC(=O)NCc2cc(C)c(O)c(C)c2)c1 -19.2%
CC(=O)Nc1ccc(S(=O)(=O)Nc2nc3n(n2)C(c2ccccc2)CC(=O)N3)cc1 (stereo not drawn) -1.82%
c1ccc(C(=NNc2nc3ccccc3s2)c2ccccn2)cc1 44.1%
Cc1ccccc1S(=O)(=O)NC(=O)C1(C)CCN1C(=O)C1(c2ccccc2)CCCC1 (stereo not drawn) 0.78%
CCN(c1ccccc1)S(=O)(=O)c1cc2c(cc1C)n(C)c(=O)c(=O)n2C -4.66%
NS(=O)(=O)c1ccc(CNC(=O)c2cccc(S(=O)(=O)N3CCc4ccccc43)c2)cc1 3.71%
CC(C)Oc1ccc(S(=O)(=O)N2CCOCC2)cc1NC(=O)C1CSC2(C)CCC(=O)N12 (stereo not drawn) -10.2%
CCN1C(=O)N[C@@H](c2ccccc2)[C@H](C(C)=O)[C@H]1C -0.1%
COc1ccccc1/C=C/C=N/n1c(-c2ccc(Cl)cc2Cl)n[nH]c1=S -13.9%
O=S(=O)(Cc1ccc(Cl)cc1Cl)c1ccc(Cl)cc1 12.1%
COc1ccc(-c2c(C)cc3oc(=O)cc(-c4ccccc4)c3c2C)cc1OC -10.1%
C=CCN(CC=C)S(=O)(=O)c1ccc(C(=O)Nc2nc3c(s2)CCc2ccccc2-3)cc1 -34.3%
COc1ccc(N2CC(C(=O)N[C@@H](C)C(=O)N3CCCCC3)CC2=O)cc1 (stereo partly drawn) -3.79%
CC(=O)c1cccc(NC(=O)C2CCN(C(=O)c3ccccc3Cl)CC2)c1 -5.45%
CCCCCN(C(=O)CCC(=O)OCCOc1ccc(OC)cc1)c1c(N)n(CCCC)c(=O)[nH]c1=O -5.75%
COCCn1c(C)cc(C(=O)COC(=O)CNC(=O)c2ccco2)c1C 5.04%
CCOc1ccc(NC(=S)N2CCC(NC(=O)c3ccccc3)CC2)cc1 -4.25%
CCOc1ncccc1C(=O)Nc1ccc(S(=O)(=O)Nc2nc(C)cc(C)n2)cc1 -19.9%
CCCCNC(=O)C[C@@H]1C[C@@]2(C(=O)OCC)CCC=C2N(Cc2cccc3ccccc23)C1=O 14.7%
O=C1NC[C@H](CCCCN2C[C@H](Cc3ccc(O)cc3)N(CCc3ccccc3)C(=O)C2=O)N(CCc2ccccc2)C1=O 13.5%
COc1ccccc1C(=O)NCCn1cc(SCC(=O)NCc2ccco2)c2ccccc21 8.15%
Cc1ccccc1-n1nnc2c(=O)oc3ccccc3c21 -3.42%
CCc1cccc(CC)c1NC(=S)NCc1ccc2[nH]c(C)cc2c1 12.3%
O=[N+]([O-])c1ccc2oc(-c3cccc(O)c3)nc2c1 5.84%
Cc1ccc(Cc2c(-c3ccccc3)nc3ccc(Cl)cn23)cc1 -20.8%
CC1(C(=O)O)CCN1C(=O)/C=C/c1ccccc1 (stereo not drawn) 4.71%
CCOc1ccccc1-c1cc(C(=O)N2CCOCC2)c2ccccc2n1 -5.73%
O=c1[nH][nH]c2c1[C@H](c1ccc(Cl)cc1)O[C@H](CCc1ccccc1)C2 9.82%
COc1ccc(/C=C/c2noc(-c3ccccc3OC(C)=O)n2)cc1 48.5%
O=C(COC(=O)c1ccncc1)c1ccccc1 -3.5%
COC(=O)C1(C)CC1(c1ccccc1)c1ccccc1 (stereo not drawn) 7.44%
CC(=O)c1c(C)oc2ccc(NS(=O)(=O)c3ccc(C(=O)O)cc3)cc12 3.85%
CCCCN(C)CCNC(=O)C1CCCN(S(=O)(=O)c2cccc3nsnc23)C1 (stereo not drawn) -0.5%
COc1ccc(N(C(=O)c2snc(C(N)=O)c2N)C(C(=O)NC2CCCC2)c2ccc(C)o2)c(OC)c1 (stereo not drawn) 22.4%

inhibition, active:
Cc1ccc(S(=O)(=O)c2nc(NCCCn3ccnc3)sc2Cl)cc1 80.5%
CN(C)c1ccnc2sc3c(=O)n(Cc4ccccc4)cnc3c12 69.3%
O=C(Nc1nc2ccccc2s1)c1ccc2c(c1)OCO2 83.7%
O=C(Nc1ccc(N2CCCC2=O)cc1)c1cncc(Br)c1 50.3%
O=c1oc(/C=C/c2ccccc2)nc2ccccc12 55.3%
O=C(NCC1CCCO1)c1cc2c([nH]c3ccccc32)c(-c2ccc(F)cc2)n1 (stereo not drawn) 51%
CCOC(=O)/C(=C\c1ccc([N+](=O)[O-])cc1)C(=O)c1cc(C(C)=O)c(Nc2ccccc2)s1 104%
CCCCCCCCCCOC(=O)Cn1c(COc2ccc(C)cc2)[n+](C)c2ccccc21 76.3%
C=C1C(=O)OC2C1CCC(C)=CCCC1(C)OC21 (stereo not drawn) 81.5%
CCOC(=O)C(=Cc1ccccc1OC)C(=O)OCC 81.9%
CC(C)(CCl)C(=O)Nc1ccc(Sc2ccc(F)cc2)cc1 60.9%
CC(=O)Nc1cccc(-c2cc(NC=O)c3ncc(-c4ccc(F)c(Cl)c4)n3c2)c1 82.2%
Cc1cc(Cl)ccc1NNC(=O)c1snnc1C 78.6%
Cc1noc(/C=C/c2ccco2)c1S(=O)(=O)N1CCC(C(=O)Nc2ccc(Cl)cn2)CC1 51%
O=C(O)CCn1c(O)c(C=C2N=c3ccccc3=N2)sc1=S 90.8%
Cc1ccsc1C(=O)OCC(=O)c1cc(C)n(CC2CCCO2)c1C (stereo not drawn) 103%
COc1ccc(C(=O)Nc2nc(-c3ccc(S(=O)(=O)N4CCOCC4)cc3)cs2)cc1 93.7%
O=C(O)CCn1cc(/C=C/C(=O)c2ccc(Cl)cc2)c(-c2cccc(Br)c2)n1 66%
CCOc1cc(/C=C(/C#N)c2ccc(Cl)cc2)cc(Cl)c1OCC(=O)O 83.5%
O=[N+]([O-])c1ccc(O)c(/C=N/Nc2ccccc2[N+](=O)[O-])c1 71.5%
COC(=O)[C@@]1(Sc2ccc(C)cc2)CC(=O)N(c2cccc(SC)c2)[C@@H]1c1ccccc1 69.9%
